Counter-ions that a name gives are not always drawn. ± gives the standard deviation of the averaged measurements.
What was measured:
[1] = system: Saccharomyces cerevisiae BY4741 SeMeCo community; assay: mean cell size (pixel area) (pixels); higher = larger cells; conditions: 10 µM; 24 h; SM minimal medium
Method in brief: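 Yeast cells were fixed with paraformaldehyde, imaged by automated confocal microscopy and analysed in Harmony to obtain mean cell pixel area per well. They came from a four-plasmid fluorescent Saccharomyces cerevisiae BY4741 community, each plasmid complementing one auxotrophy and carrying a fluorescent marker. Before imaging, 70 µl of culture at OD600 = 0.3 was incubated for 24 h in SM medium in 384-well plates predosed acoustically with drug (final 10 µM). Values are means of 3 replicates. Same SeMeCo high-content imaging drug screen: Selleck FDA-approved drugs at 10 µM, 24 h in SM medium, 384-well plates, 3 replicates.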

[2] = system: Saccharomyces cerevisiae BY4741 SeMeCo community; assay: z-score of subpopulation abundance vs DMSO median, subpopulation auxotrophic for M; higher = larger share of this subpopulation than in DMSO controls; conditions: 10 µM; 24 h; SM minimal medium; subpopulation (auxotrophy): M
Method in brief: (§1)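 Automated confocal microscopy of paraformaldehyde-fixed cells was used to follow a Saccharomyces cerevisiae BY4741 community carrying four plasmids, each restoring one auxotrophy and encoding a distinct fluorescent protein. The community was pre-grown overnight to OD600 1.0, diluted to 0.3, and added at 70 µl to 384-well plates acoustically predosed with library drugs (10 µM final) for 24 h of growth in minimal SM medium. Single-auxotroph fluorescent strains set thresholds and autofluorescence correction, and each subpopulation's abundance was scored as a z-score against the vehicle-well median.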

[3] = system: Saccharomyces cerevisiae BY4741 SeMeCo community; assay: z-score of subpopulation abundance vs DMSO median, subpopulation auxotrophic for U; higher = larger share of this subpopulation than in DMSO controls; conditions: 10 µM; 24 h; SM minimal medium; subpopulation (auxotrophy): U
Method in brief: as §1

[4] = system: Saccharomyces cerevisiae BY4741 SeMeCo community; assay: z-score of subpopulation abundance vs DMSO median, subpopulation auxotrophic for H; higher = larger share of this subpopulation than in DMSO controls; conditions: 10 µM; 24 h; SM minimal medium; subpopulation (auxotrophy): H
Method in brief: as §1

[5] = system: Saccharomyces cerevisiae BY4741 SeMeCo community; assay: z-score of subpopulation abundance vs DMSO median, subpopulation auxotrophic for LU; higher = larger share of this subpopulation than in DMSO controls; conditions: 10 µM; 24 h; SM minimal medium; subpopulation (auxotrophy): LU
Method in brief: as §1

[6] = system: Saccharomyces cerevisiae BY4741 SeMeCo community; assay: z-score of subpopulation abundance vs DMSO median, subpopulation auxotrophic for LM; higher = larger share of this subpopulation than in DMSO controls; conditions: 10 µM; 24 h; SM minimal medium; subpopulation (auxotrophy): LM
Method in brief: as §1

[7] = system: Saccharomyces cerevisiae BY4741 SeMeCo community; assay: z-score of subpopulation abundance vs DMSO median, subpopulation auxotrophic for HM; higher = larger share of this subpopulation than in DMSO controls; conditions: 10 µM; 24 h; SM minimal medium; subpopulation (auxotrophy): HM
Method in brief: as §1

[8] = system: Saccharomyces cerevisiae BY4741 SeMeCo community; assay: z-score of subpopulation abundance vs DMSO median, subpopulation auxotrophic for HU; higher = larger share of this subpopulation than in DMSO controls; conditions: 10 µM; 24 h; SM minimal medium; subpopulation (auxotrophy): HU
Method in brief: as §1

[9] = system: Saccharomyces cerevisiae BY4741 SeMeCo community; assay: z-score of subpopulation abundance vs DMSO median, subpopulation auxotrophic for UM; higher = larger share of this subpopulation than in DMSO controls; conditions: 10 µM; 24 h; SM minimal medium; subpopulation (auxotrophy): UM
Method in brief: as §1

[10] = system: Saccharomyces cerevisiae BY4741 SeMeCo community; assay: z-score of subpopulation abundance vs DMSO median, subpopulation auxotrophic for HL; higher = larger share of this subpopulation than in DMSO controls; conditions: 10 µM; 24 h; SM minimal medium; subpopulation (auxotrophy): HL
Method in brief: as §1

[11] = system: Saccharomyces cerevisiae BY4741 SeMeCo community; assay: z-score of subpopulation abundance vs DMSO median, subpopulation auxotrophic for HLU; higher = larger share of this subpopulation than in DMSO controls; conditions: 10 µM; 24 h; SM minimal medium; subpopulation (auxotrophy): HLU
Method in brief: as §1

[12] = system: Saccharomyces cerevisiae BY4741 SeMeCo community; assay: z-score of subpopulation abundance vs DMSO median, subpopulation auxotrophic for HLM; higher = larger share of this subpopulation than in DMSO controls; conditions: 10 µM; 24 h; SM minimal medium; subpopulation (auxotrophy): HLM
Method in brief: as §1

[13] = system: Saccharomyces cerevisiae BY4741 SeMeCo community; assay: z-score of subpopulation abundance vs DMSO median, subpopulation auxotrophic for HUM; higher = larger share of this subpopulation than in DMSO controls; conditions: 10 µM; 24 h; SM minimal medium; subpopulation (auxotrophy): HUM
Method in brief: as §1

[14] = system: Saccharomyces cerevisiae BY4741 SeMeCo community; assay: z-score of subpopulation abundance vs DMSO median, subpopulation auxotrophic for LUM; higher = larger share of this subpopulation than in DMSO controls; conditions: 10 µM; 24 h; SM minimal medium; subpopulation (auxotrophy): LUM
Method in brief: as §1

[15] = system: Saccharomyces cerevisiae BY4741 SeMeCo community; assay: z-score of subpopulation abundance vs DMSO median, subpopulation auxotrophic for HLUM; higher = larger share of this subpopulation than in DMSO controls; conditions: 10 µM; 24 h; SM minimal medium; subpopulation (auxotrophy): HLUM
Method in brief: as §1

[16] = system: Saccharomyces cerevisiae BY4741 SeMeCo community; assay: z-score of prototroph abundance vs DMSO median; higher = larger share of this subpopulation than in DMSO controls; conditions: 10 µM; 24 h; SM minimal medium; subpopulation (auxotrophy): Prototroph
Method in brief: as §1

| SMILES | mean cell size [1] | z-score of subpopulation abundance [2] | z-score of subpopulation abundance [3] | z-score of subpopulation abundance [4] | z-score of subpopulation abundance [5] | z-score of subpopulation abundance [6] | z-score of subpopulation abundance [7] | z-score of subpopulation abundance [8] | z-score of subpopulation abundance [9] | z-score of subpopulation abundance [10] | z-score of subpopulation abundance [11] | z-score of subpopulation abundance [12] | z-score of subpopulation abundance [13] | z-score of subpopulation abundance [14] | z-score of subpopulation abundance [15] | z-score of prototroph abundance [16] |
| --- | --- | --- | --- | --- | --- | --- | --- | --- | --- | --- | --- | --- | --- | --- | --- | --- |
| O=C1Nc2ccccc2C1=O [Isatin] | 12.3 ± 0.17 | -0.49 | 0.43 | 0.05 | 0.53 | -0.62 | -0.24 | 0.91 | 0.51 | -0.64 | 0.06 | -1.17 | 0.2 | -0.31 | -0.52 |  |
| CNCCC(Oc1ccc(C(F)(F)F)cc1)c1ccccc1 (centres undefined) [Fluoxetine HCl] | 12.4 ± 0.14 | 0.18 | 0 | -0.47 | 0.51 | 0 | -0.49 | -0.26 | 0.29 | -0.68 | 0.27 | -0.31 | -0.15 |  | 0.65 | 0.06 |
| C=C1c2cccc(O)c2C(O)=C2C(=O)[C@]3(O)C(O)=C(C(N)=O)C(=O)[C@@H](N(C)C)[C@@H]3[C@@H](O)[C@H]12 [Methacycline HCl] |  | 0.2 | -0.83 | 2.58 | -0.95 | 0.5 |  |  | -0.59 | 1.43 | -0.87 | 0.92 | -0.03 |  |  | 0.09 |
| Cc1c(OCC(F)(F)F)ccnc1C[S@@+]([O-])c1nc2ccccc2[nH]1 [Dexlansoprazole] | 12.3 ± 0.13 | -0.04 | -0.65 | 1.18 | 0.17 |  |  | -0.32 | -0.91 | 0.7 | 0.19 | -0.96 | -0.66 | 0.16 | -0.54 |  |
| O=C(O)Cc1ccccc1Nc1c(Cl)cccc1Cl [Diclofenac acid] | 12.5 ± 0.047 | 0.23 | -0.61 | -1.45 | -0.18 | 0 |  | -1.1 | -0.58 | -0.51 | 0.15 | 0 | -1.34 | -0.28 | -0.07 | 1.03 |
| CN[C@H](CC(C)C)C(=O)N[C@H]1C(=O)N[C@@H](CC(N)=O)C(=O)N[C@H]2C(=O)N[C@H]3C(=O)N[C@H](C(=O)N[C@H](C(=O)O)c4cc(O)cc(O)c4-c4cc3ccc4O)[C@H](O)c3ccc(c(Cl)c3)Oc3cc2cc(c3O[C@@H]2O[C@H](CO)[C@@H](O)[C@H](O)[C@H]2O[C@H]2C[C@](C)(N)[C@H](O)[C@H](C)O2)Oc2ccc(cc2Cl)[C@H]1O [Vancomycin HCl] |  | 0.48 | -0.35 | -0.1 | 0.18 |  | 0.33 | 0.05 |  |  | -0.51 | 0.73 | 0.51 | -0.38 | -0.53 | 0 |
| CCCN(CCc1cccs1)[C@H]1CCc2c(O)cccc2C1 [Rotigotine] | 12.6 ± 0.31 | 0.93 | -1.74 | -0.04 | -0.93 |  | 1.47 | -1.03 | -1.79 | 0.46 | -0.16 | -0.19 | -0.69 | -0.27 | -0.54 | 0.61 |
| COC(=O)C1=C(C)NC(C)=C(C(=O)OC2CCCN(Cc3ccccc3)C2)C1c1cccc([N+](=O)[O-])c1 (centres undefined) [Benidipine HCl] | 12.4 ± 0.23 | 0.13 | -1.06 | 0.92 | 0.07 |  | 0.86 |  | -0.42 | 1.55 | 0.26 | 0.06 | 0.12 | 0.29 | -0.21 | -0.13 |
| CN(C)C[C@@H]1CCn2cc(c3ccccc32)C2=C(C(=O)NC2=O)c2cn(c3ccccc23)CCO1 | 12.64 ± 0.084 | -0.34 | 0.49 | 1.52 | 1.13 | 0.82 | 0.28 | -0.03 |  | 1.61 | 1.21 | 0.91 | -0.43 | 0.63 | 0.34 | -0.66 |
| CC(=O)OC1CC2(C)C(CC(O)C3C4(C)CCC(O)C(C)C4CCC32C)C1=C(CCC=C(C)C)C(=O)O (centres undefined) [Fusidine] |  | 0.14 | -1.39 |  | 1.02 |  |  | 0.13 | -0.42 |  | 1.57 | 1.22 | 0.82 | 1.09 | 0.71 | -1.01 |
| CO[C@H]1C[C@@H]2CC[C@@H](C)[C@@](O)(O2)C(=O)C(=O)N2CCCC[C@H]2C(=O)O[C@H]([C@H](C)C[C@@H]2CC[C@@H](OP(C)(C)=O)[C@H](OC)C2)CC(=O)[C@H](C)/C=C(\C)[C@@H](O)[C@@H](OC)C(=O)[C@H](C)C[C@H](C)/C=C/C=C/C=C/1C [Ridaforolimus (Deforolimus, MK-8669)] |  | -1.24 | 3.51 | 15.9 | 5.01 | 5.98 | 20.9 | 25.9 | 12.7 | 13.8 | 23.1 | 16.1 | 29.1 | 11 | 21.4 | -18.3 |
| CS(=O)(=O)c1ccc([C@@H](O)[C@@H](CF)NC(=O)C(Cl)Cl)cc1 [Florfenicol] | 12.4 ± 0.26 | -1.1 | 0.29 | -0.98 | -0.09 | -0.75 | -1.52 |  | -0.38 | -0.56 | -0.45 | -0.4 | -0.98 | -0.3 | -0.14 | 0.5 |
| C[N+]1(C)[C@@H]2C[C@@H](OC(=O)C(O)(c3cccs3)c3cccs3)C[C@H]1[C@@H]1O[C@@H]12 [Tiotropium Bromide hydrate] | 12.5 ± 0.25 | 0.04 | 0.36 | -0.8 | -0.81 | -0.42 |  | -0.66 | 0.07 | -0.52 | -0.81 | -0.78 | -0.43 |  | -0.81 | 0.56 |
| CC(C)(C)C1CCC(CC2=C(O)c3ccccc3C(=O)C2=O)CC1 (centres undefined) [Buparvaquone] |  | 2.2 | -0.95 | -0.05 | 0.03 | 0.78 | 1.55 | -0.75 | 0.54 | -0.13 | 0.03 | 0.05 | 0.83 | 0.35 | 0.04 |  |
| C(=C\c1ccccc1)/CN1CCN(C(c2ccccc2)c2ccccc2)CC1 [Cinnarizine] | 12.21 ± 0.081 | -1.68 | 1.39 | -0.62 | 1.38 | -0.47 | -0.68 | 1.5 | 1.3 | 0.34 | 1.32 | -0.32 | 1.64 | 0.8 |  | -1.14 |
